Experimental data taken from PubChem BioAssay (NCATS).
Results filed as inconclusive are left out. A number with no mark means an inactive call. Activity calls are given as the source filed them. Calls follow the shape of the dose curve; as a rule, active = well fitted inhibition curve with a large enough effect; inconclusive = small, poorly fitted or top-dose-only effect; inactive = flat fitted curve, though single readings scatter.

target: Glutathione peroxidase 1 (Homo sapiens) (UniProt P07203); assay: Primary qHTS Assay for Inhibitors of Recombinant Selenoprotein Glutathione Peroxidase 1 (GPX1) (AID 1845191); settings: recombinant GPX1, GR-coupled NADPH fluorescence, 15 min; series mostly up to 48.8 µM; activity, negative = inhibition: at the top concentration; also: nearly all actives have a fitted effect of over 65% in size
Sequence (P07203 whole entry, looked up): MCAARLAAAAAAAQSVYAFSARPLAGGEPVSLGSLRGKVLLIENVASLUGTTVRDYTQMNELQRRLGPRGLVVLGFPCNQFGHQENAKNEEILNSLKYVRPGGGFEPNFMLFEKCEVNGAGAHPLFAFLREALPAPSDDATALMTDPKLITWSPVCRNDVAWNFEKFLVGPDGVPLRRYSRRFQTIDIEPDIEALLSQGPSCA
Outline: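 GPX1 10 nM, GR 100 nM, GSH 1 mM, NADPH 0.5 mM, CHP 0.5 mM (final). 30-min cpd preincubation, RT. Ex340/Em450 read t=0, t=15 min.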
% is scaled to controls: 0 for no effect and ±100 for the full control effect.

| Structure (SMILES) | activity, negative = inhibition | outcome | Potency |
| --- | --- | --- | --- |
| CC(C)NC[C@@H](O)COc1ccc(CC(N)=O)cc1 | -8.18% | – | – |
| COc1ccc(-c2cc(=O)c3c(O)cc(O[C@@H]4O[C@H](CO[C@@H]5O[C@@H](C)[C@H](O)[C@@H](O)[C@H]5O)[C@@H](O)[C@H](O)[C@H]4O)cc3o2)cc1O | – | inactive | – |
| CC[N+](C)(CC)CCOC(=O)C1c2ccccc2Oc2ccccc21 | – | inactive | – |
| COc1ccc(C(=O)NCc2ccc(OCCN(C)C)cc2)cc1OC | 1.34% | – | – |
| CC(=O)[C@@]1(O)CC[C@H]2[C@@H]3C[C@H](C)C4=CC(=O)C=C[C@]4(C)[C@@]3(F)[C@@H](O)C[C@@]21C | – | inactive | – |
| CCOC(=O)[C@H](CCc1ccccc1)N[C@@H](C)C(=O)N1CCC[C@H]1C(=O)O | – | – | inactive |
| COCC(=O)Nc1c(I)c(C(=O)NCC(O)CO)c(I)c(C(=O)N(C)CC(O)CO)c1I (centres undefined) | 1.91% | – | – |
| CCCNC(C)C(=O)Nc1c(C)csc1C(=O)OC (centres undefined) | 3.86% | – | – |
| CN1CCCN=C1COC(=O)C(O)(c1ccccc1)C1CCCCC1 (centres undefined) | -9.37% | – | – |
| Cc1c(I)c(=O)n(-c2ccccc2)n1C | 2.26% | – | – |
| Cc1cccc(Nc2ccccc2C(=O)O)c1C | -24.7% | – | – |
| COc1ccccc1Oc1c(NS(=O)(=O)c2ccc(C(C)(C)C)cc2)nc(-c2ncccn2)nc1OCCO | -24% | – | – |
| Cc1c(C)c2c(c(C)c1OC(=O)c1cccnc1)CC[C@@](C)(CCC[C@H](C)CCC[C@H](C)CCCC(C)C)O2 | – | inactive | – |
| CCCCCCCCCCOc1cc2c(=O)c(C(=O)OCC)c[nH]c2cc1OCC | -3.55% [at 4.49 µM] | – | – |
| CCCCOC(=O)c1ccc(N)cc1 | -6.85% | – | – |
| CCOC(=O)[C@H](CCc1ccccc1)N[C@@H](C)C(=O)N1Cc2cc(OC)c(OC)cc2C[C@H]1C(=O)O | – | inactive | – |
| CCCNC(C)(C)COC(=O)c1ccccc1 | -22.2% | – | – |
| O=C(O)CCC(=O)O | -2.3% | – | – |
| COC(=O)c1ccc(O)cc1 | -10.5% | – | – |
